# Like-named read-outs stand apart in the source and are kept apart here.
# Legend:
# FLT1 = settings: concentration: 1 μM, replicates: in singlicate; n = 1
# FLT3-autoinhibited = settings: concentration: 1 μM, replicates: in singlicate; n = 1
# FLT3 = settings: concentration: 1 μM, replicates: in singlicate; n = 1
# FLT4 = settings: concentration: 1 μM, replicates: in singlicate; n = 1
# FRK = settings: concentration: 1 μM, replicates: in singlicate; n = 1
# FYN = settings: concentration: 1 μM, replicates: in singlicate; n = 1
# GAK = settings: concentration: 1 μM, replicates: in singlicate; n = 1
# GCN2(Kin.Dom.2,S808G) = tested on: T1, GCN2(Kin.Dom.2,S808G); settings: concentration: 1 μM, replicates: in singlicate; n = 1
# T1 construct: gene EIF2AK4
# GRK1 = settings: concentration: 1 μM, replicates: in singlicate; n = 1
# GRK2 = tested on: T2, GRK2; settings: concentration: 1 μM, replicates: in singlicate; n = 1
# T2 construct: gene ADRBK1
# GRK3 = tested on: T3, GRK3; settings: concentration: 1 μM, replicates: in singlicate; n = 1
# T3 construct: gene ADRBK2
# GRK4 = settings: concentration: 1 μM, replicates: in singlicate; n = 1
# GRK7 = settings: concentration: 1 μM, replicates: in singlicate; n = 1
# GSK3A = settings: concentration: 1 μM, replicates: in singlicate; n = 1
# GSK3B = settings: n = 1
# HASPIN = tested on: T4, HASPIN; settings: concentration: 1 μM, replicates: in singlicate; n = 1
# T4 construct: gene GSG2
# HCK = settings: concentration: 1 μM, replicates: in singlicate; n = 1
# HIPK1 = settings: concentration: 1 μM, replicates: in singlicate; n = 1
# HIPK2 = settings: concentration: 1 μM, replicates: in singlicate; n = 1
# HIPK3 = settings: concentration: 1 μM, replicates: in singlicate; n = 1
# [1] = concentration: 1 μM, replicates: in singlicate
# 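Also: KINOMEscan kinase panel screen.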
structure (smiles),measurement,setting,value
Cc1cccc2c(-c3ccncn3)c(-c3ccc(F)cc3)nn12 [GW515532],%Inh,FLT1,32%
same,%Inh,FLT3-autoinhibited,12%
same,%Inh,FLT3,0%
same,%Inh,FLT4,10%
same,%Inh,FRK,0%
same,%Inh,FYN,1%
same,%Inh,GAK,76%
same,%Inh,"GCN2(Kin.Dom.2,S808G)",18%
same,%Inh,GRK1,3%
same,%Inh,GRK2,0%
same,%Inh,GRK3,0%
same,%Inh,GRK4,12%
same,%Inh,GRK7,0%
same,%Inh,GSK3A,1%
same,%Inh,GSK3B; [1],0%
same,%Inh,HASPIN,21%
same,%Inh,HCK,0%
same,%Inh,HIPK1,0%
same,%Inh,HIPK2,0%
same,%Inh,HIPK3,0%
COC(=O)c1cccc(NC(=O)NC2CCN(c3ccnc(Nc4ccc(F)cc4)n3)C2)c1 (stereo not drawn) [GSK1379725],%Inh,FLT1,24%
same,%Inh,FLT3-autoinhibited,0%
same,%Inh,FLT3,0%
same,%Inh,FLT4,0%
same,%Inh,FRK,13%
same,%Inh,FYN,15%
same,%Inh,GAK,0%
same,%Inh,"GCN2(Kin.Dom.2,S808G)",0%
same,%Inh,GRK1,5%
same,%Inh,GRK2,0%
same,%Inh,GRK3,38%
same,%Inh,GRK4,0%
same,%Inh,GRK7,0%
same,%Inh,GSK3A,0%
same,%Inh,GSK3B; [1],0%
same,%Inh,HASPIN,0%
same,%Inh,HCK,0%
same,%Inh,HIPK1,0%
same,%Inh,HIPK2,0%
same,%Inh,HIPK3,0%
CC(=O)c1c(C)c2cnc(Nc3ccn(C)n3)nc2n(C2CCCC2)c1=O,%Inh,FLT1,4%
same,%Inh,FLT3-autoinhibited,2%
same,%Inh,FLT3,0%
same,%Inh,FLT4,0%
same,%Inh,FRK,28%
same,%Inh,FYN,0%
same,%Inh,GAK,0%
same,%Inh,"GCN2(Kin.Dom.2,S808G)",36%
same,%Inh,GRK1,0%
same,%Inh,GRK2,17%
same,%Inh,GRK3,17%
same,%Inh,GRK4,0%
same,%Inh,GRK7,0%
same,%Inh,GSK3A,12%
same,%Inh,GSK3B; [1],0%
same,%Inh,HASPIN,0%
same,%Inh,HCK,29%
same,%Inh,HIPK1,14%
same,%Inh,HIPK2,31%
same,%Inh,HIPK3,13%
COC(=O)c1cccc(NC(=O)NC2CCN(c3ccnc(Nc4ccc(OC)cc4)n3)C2)c1 (stereo not drawn) [GSK1379746],%Inh,FLT1,26%
same,%Inh,FLT3-autoinhibited,0%
same,%Inh,FLT3,0%
same,%Inh,FLT4,4%
same,%Inh,FRK,11%
same,%Inh,FYN,8%
same,%Inh,GAK,0%
same,%Inh,"GCN2(Kin.Dom.2,S808G)",0%
same,%Inh,GRK1,0%
same,%Inh,GRK2,0%
same,%Inh,GRK3,43%
same,%Inh,GRK4,0%
same,%Inh,GRK7,0%
same,%Inh,GSK3A,0%
same,%Inh,GSK3B; [1],12%
same,%Inh,HASPIN,0%
same,%Inh,HCK,0%
same,%Inh,HIPK1,0%
same,%Inh,HIPK2,0%
same,%Inh,HIPK3,0%
CSc1ccc(-c2nc3n(c2-c2ccncc2)CCC3)cc1 [SKF-105561],%Inh,FLT1,7%
same,%Inh,FLT3-autoinhibited,7%
same,%Inh,FLT3,8%
same,%Inh,FLT4,0%
same,%Inh,FRK,0%
same,%Inh,FYN,0%
same,%Inh,GAK,10%
same,%Inh,"GCN2(Kin.Dom.2,S808G)",2%
same,%Inh,GRK1,8%
same,%Inh,GRK2,0%
same,%Inh,GRK3,28%
same,%Inh,GRK4,5%
same,%Inh,GRK7,0%
same,%Inh,GSK3A,0%
same,%Inh,GSK3B; [1],20%
same,%Inh,HASPIN,35%
same,%Inh,HCK,7%
same,%Inh,HIPK1,0%
same,%Inh,HIPK2,0%
same,%Inh,HIPK3,6%
Cc1ccc(NC(=O)Nc2ccc(Cl)c(C(F)(F)F)c2)cc1-c1ccc(C(=O)Nc2ccncc2)cc1 [GSK1398470],%Inh,FLT1,23%
same,%Inh,FLT3-autoinhibited,0%
same,%Inh,FLT3,27%
same,%Inh,FLT4,0%
same,%Inh,FRK,42%
same,%Inh,FYN,44%
same,%Inh,GAK,14%
same,%Inh,"GCN2(Kin.Dom.2,S808G)",15%
same,%Inh,GRK1,0%
same,%Inh,GRK2,0%
same,%Inh,GRK3,0%
same,%Inh,GRK4,10%
same,%Inh,GRK7,0%
same,%Inh,GSK3A,21%
same,%Inh,GSK3B; [1],10%
same,%Inh,HASPIN,10%
same,%Inh,HCK,0%
same,%Inh,HIPK1,0%
same,%Inh,HIPK2,0%
same,%Inh,HIPK3,0%
CS(=O)(=O)CCNCc1nc(-c2ccc3ncnc(Nc4ccc(OCc5ccccc5)c(Cl)c4)c3c2)cs1.Cl [GW582764],%Inh,FLT1,5%
same,%Inh,FLT3-autoinhibited,0%
same,%Inh,FLT3,0%
same,%Inh,FLT4,0%
same,%Inh,FRK,2%
same,%Inh,FYN,0%
same,%Inh,GAK,0%
same,%Inh,"GCN2(Kin.Dom.2,S808G)",0%
same,%Inh,GRK1,0%
same,%Inh,GRK2,0%
same,%Inh,GRK3,99.4%
same,%Inh,GRK4,4%
same,%Inh,GRK7,0%
same,%Inh,GSK3A,20%
same,%Inh,GSK3B; [1],3%
same,%Inh,HASPIN,32%
same,%Inh,HCK,0%
same,%Inh,HIPK1,0%
same,%Inh,HIPK2,0%
same,%Inh,HIPK3,0%
CC(C)c1ccc(O)cc1Nc1ccnc2ccc(C(F)(F)F)cc12 [GW482059],%Inh,FLT1,21%
same,%Inh,FLT3-autoinhibited,9%
same,%Inh,FLT3,1%
same,%Inh,FLT4,10%
same,%Inh,FRK,9%
same,%Inh,FYN,20%
same,%Inh,GAK,0%
same,%Inh,"GCN2(Kin.Dom.2,S808G)",0%
same,%Inh,GRK1,0%
same,%Inh,GRK2,14%
same,%Inh,GRK3,0%
same,%Inh,GRK4,21%
same,%Inh,GRK7,0%
same,%Inh,GSK3A,19%
same,%Inh,GSK3B; [1],0%
same,%Inh,HASPIN,3%
same,%Inh,HCK,10%
same,%Inh,HIPK1,0%
same,%Inh,HIPK2,31%
same,%Inh,HIPK3,0%
CCCCc1nn2ncccc2c1-c1ccnc(NC2CC2)n1 [GW684374],%Inh,FLT1,61%
same,%Inh,FLT3-autoinhibited,0%
same,%Inh,FLT3,29%
same,%Inh,FLT4,0%
same,%Inh,FRK,0%
same,%Inh,FYN,23%
same,%Inh,GAK,72%
same,%Inh,"GCN2(Kin.Dom.2,S808G)",0%
same,%Inh,GRK1,0%
same,%Inh,GRK2,0%
same,%Inh,GRK3,17%
same,%Inh,GRK4,0%
same,%Inh,GRK7,0%
same,%Inh,GSK3A,4%
same,%Inh,GSK3B; [1],1%
same,%Inh,HASPIN,0%
same,%Inh,HCK,0%
same,%Inh,HIPK1,0%
same,%Inh,HIPK2,0%
same,%Inh,HIPK3,8%
COc1cccc(CNC(=O)NC2CCN(c3ccnc(Nc4ccc(F)cc4)n3)C2)c1 (stereo not drawn) [GSK1379723],%Inh,FLT1,31%
same,%Inh,FLT3-autoinhibited,0%
same,%Inh,FLT3,0%
same,%Inh,FLT4,12%
same,%Inh,FRK,16%
same,%Inh,FYN,0%
same,%Inh,GAK,12%
same,%Inh,"GCN2(Kin.Dom.2,S808G)",0%
same,%Inh,GRK1,13%
same,%Inh,GRK2,0%
same,%Inh,GRK3,37%
same,%Inh,GRK4,6%
same,%Inh,GRK7,5%
same,%Inh,GSK3A,11%
same,%Inh,GSK3B; [1],13%
same,%Inh,HASPIN,0%
same,%Inh,HCK,0%
same,%Inh,HIPK1,0%
same,%Inh,HIPK2,0%
same,%Inh,HIPK3,36%
COc1ccc(Nc2nccc(N3CCC(NC(=O)c4cc5ccccc5s4)C3)n2)cc1 (stereo not drawn) [GSK1379738],%Inh,FLT1,14%
same,%Inh,FLT3-autoinhibited,0%
same,%Inh,FLT3,0%
same,%Inh,FLT4,3%
same,%Inh,FRK,0%
same,%Inh,FYN,41%
same,%Inh,GAK,0%
same,%Inh,"GCN2(Kin.Dom.2,S808G)",0%
same,%Inh,GRK1,0%
same,%Inh,GRK2,0%
same,%Inh,GRK3,0%
same,%Inh,GRK4,0%
same,%Inh,GRK7,0%
same,%Inh,GSK3A,11%
same,%Inh,GSK3B; [1],14%
same,%Inh,HASPIN,24%
same,%Inh,HCK,0%
same,%Inh,HIPK1,0%
same,%Inh,HIPK2,0%
same,%Inh,HIPK3,7%
COc1ccc(CSc2nnc(-c3ccc4ncsc4c3)o2)cc1C(F)(F)F,%Inh,FLT1,0%
same,%Inh,FLT3-autoinhibited,0%
same,%Inh,FLT3,0%
same,%Inh,FLT4,10%
same,%Inh,FRK,0%
same,%Inh,FYN,0%
same,%Inh,GAK,0%
same,%Inh,"GCN2(Kin.Dom.2,S808G)",0%
same,%Inh,GRK1,0%
same,%Inh,GRK2,0%
same,%Inh,GRK3,1%
same,%Inh,GRK4,18%
same,%Inh,GRK7,0%
same,%Inh,GSK3A,98.4%
same,%Inh,GSK3B; 1 µM,89%
same,%Inh,HASPIN,45%
same,%Inh,HCK,0%
same,%Inh,HIPK1,38%
same,%Inh,HIPK2,0%
same,%Inh,HIPK3,0%
